Data published in PubChem BioAssay.
Several values for one entry are separate records, joined by “and”; a condition that tells them apart may be missing. Equal values may be shown once. Activity calls are given as the source filed them.

Assays:
[1] = small molecules captured by biotinylated probe aFSTL3 – biochemical, small-molecule microarray, fluorescence 635/667, stem cell growth factor project, primary screen (AID 1064); settings: higher = more signal;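 further: measures binding of the biotinylated anti-FSTL3 antibody to printed compounds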
[2] = binders from COS7 lysate, DM2A8 probe, primary screen, torsin A project, cell lysate, small-molecule microarray, fluorescence 635/667 (AID 1065); settings: higher = more signal, COS7 lysate expressing mutant human TOR1A
[3] = small molecules captured by biotinylated probe aFGF2 – biochemical, small-molecule microarray, fluorescence 635/667, stem cell growth factor project, primary screen (AID 1067); settings: higher = more signal;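 further: measures binding of biotinylated aFGF2 protein to printed compounds on slides; z-score merges feature fluorescence and signal-to-noise across triplicate slides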
[4] = small molecules captured by biotinylated probe aFGF10 – biochemical, small-molecule microarray, fluorescence 635/667, stem cell growth factor project, primary screen (AID 1071); settings: higher = more signal;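 further: score merges 667 nm spot intensity and signal to noise from triplicate slides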
[5] = target: Neurogenic locus notch homolog protein 2 (Homo sapiens) (UniProt Q04721); assay: small molecules binding Notch2 protein – biochemical, small-molecule microarray, 635 nm fluorescence, stem cell growth factors, primary screen (AID 1073); settings: higher = more signal
[6] = target: Pro-neuregulin-1, membrane-bound isoform (Homo sapiens) (UniProt Q02297); assay: small molecules binding neuregulin-1 protein – biochemical, small-molecule microarray, fluorescence 635/667, psychiatric disease protein project, primary screen (AID 1075); settings: NRG1 binding, 635 nm fluorescence, higher = more signal;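 further: score combines 667 nm spot fluorescence with signal to noise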
[7] = test system: Neuregulin-1 EGF-like domain; assay: small molecules binding NRG1 EGF domain – biochemical, small-molecule microarray, 635 nm fluorescence, primary screen (AID 1081); settings: higher = more signal;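 further: binding of the protein to compounds printed on small-molecule microarray slides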
[8] = FRG1 expression reporter modulators in myotubes – cell-based, C2C12 myotubes, firefly/Renilla luciferase, luminescence, FRG1 inhibition for FSHD, primary screen (AID 1084); settings: FRG1 promoter luciferase, higher = more signal, called active from +8 up or from −8 down
[9] = small molecules captured by biotinylated probe aFST – biochemical, small-molecule microarray, fluorescence 635/667, stem cell growth factor project, primary screen (AID 1086); settings: higher = more signal;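 further: score merges 667 nm fluorescence with signal-to-noise of each printed compound spot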
[10] = binders of probe aHhip on microarray, primary screen, stem cell growth factor project, biochemical, small-molecule microarray, fluorescence 635/667 (AID 1087); settings: higher = more signal;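 further: score merges spot fluorescence at 667nm with spot signal to noise ratio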

Sequence of Neurogenic locus notch homolog protein 2 (Homo sapiens) (Q04721 whole entry, looked up, canonical isoform): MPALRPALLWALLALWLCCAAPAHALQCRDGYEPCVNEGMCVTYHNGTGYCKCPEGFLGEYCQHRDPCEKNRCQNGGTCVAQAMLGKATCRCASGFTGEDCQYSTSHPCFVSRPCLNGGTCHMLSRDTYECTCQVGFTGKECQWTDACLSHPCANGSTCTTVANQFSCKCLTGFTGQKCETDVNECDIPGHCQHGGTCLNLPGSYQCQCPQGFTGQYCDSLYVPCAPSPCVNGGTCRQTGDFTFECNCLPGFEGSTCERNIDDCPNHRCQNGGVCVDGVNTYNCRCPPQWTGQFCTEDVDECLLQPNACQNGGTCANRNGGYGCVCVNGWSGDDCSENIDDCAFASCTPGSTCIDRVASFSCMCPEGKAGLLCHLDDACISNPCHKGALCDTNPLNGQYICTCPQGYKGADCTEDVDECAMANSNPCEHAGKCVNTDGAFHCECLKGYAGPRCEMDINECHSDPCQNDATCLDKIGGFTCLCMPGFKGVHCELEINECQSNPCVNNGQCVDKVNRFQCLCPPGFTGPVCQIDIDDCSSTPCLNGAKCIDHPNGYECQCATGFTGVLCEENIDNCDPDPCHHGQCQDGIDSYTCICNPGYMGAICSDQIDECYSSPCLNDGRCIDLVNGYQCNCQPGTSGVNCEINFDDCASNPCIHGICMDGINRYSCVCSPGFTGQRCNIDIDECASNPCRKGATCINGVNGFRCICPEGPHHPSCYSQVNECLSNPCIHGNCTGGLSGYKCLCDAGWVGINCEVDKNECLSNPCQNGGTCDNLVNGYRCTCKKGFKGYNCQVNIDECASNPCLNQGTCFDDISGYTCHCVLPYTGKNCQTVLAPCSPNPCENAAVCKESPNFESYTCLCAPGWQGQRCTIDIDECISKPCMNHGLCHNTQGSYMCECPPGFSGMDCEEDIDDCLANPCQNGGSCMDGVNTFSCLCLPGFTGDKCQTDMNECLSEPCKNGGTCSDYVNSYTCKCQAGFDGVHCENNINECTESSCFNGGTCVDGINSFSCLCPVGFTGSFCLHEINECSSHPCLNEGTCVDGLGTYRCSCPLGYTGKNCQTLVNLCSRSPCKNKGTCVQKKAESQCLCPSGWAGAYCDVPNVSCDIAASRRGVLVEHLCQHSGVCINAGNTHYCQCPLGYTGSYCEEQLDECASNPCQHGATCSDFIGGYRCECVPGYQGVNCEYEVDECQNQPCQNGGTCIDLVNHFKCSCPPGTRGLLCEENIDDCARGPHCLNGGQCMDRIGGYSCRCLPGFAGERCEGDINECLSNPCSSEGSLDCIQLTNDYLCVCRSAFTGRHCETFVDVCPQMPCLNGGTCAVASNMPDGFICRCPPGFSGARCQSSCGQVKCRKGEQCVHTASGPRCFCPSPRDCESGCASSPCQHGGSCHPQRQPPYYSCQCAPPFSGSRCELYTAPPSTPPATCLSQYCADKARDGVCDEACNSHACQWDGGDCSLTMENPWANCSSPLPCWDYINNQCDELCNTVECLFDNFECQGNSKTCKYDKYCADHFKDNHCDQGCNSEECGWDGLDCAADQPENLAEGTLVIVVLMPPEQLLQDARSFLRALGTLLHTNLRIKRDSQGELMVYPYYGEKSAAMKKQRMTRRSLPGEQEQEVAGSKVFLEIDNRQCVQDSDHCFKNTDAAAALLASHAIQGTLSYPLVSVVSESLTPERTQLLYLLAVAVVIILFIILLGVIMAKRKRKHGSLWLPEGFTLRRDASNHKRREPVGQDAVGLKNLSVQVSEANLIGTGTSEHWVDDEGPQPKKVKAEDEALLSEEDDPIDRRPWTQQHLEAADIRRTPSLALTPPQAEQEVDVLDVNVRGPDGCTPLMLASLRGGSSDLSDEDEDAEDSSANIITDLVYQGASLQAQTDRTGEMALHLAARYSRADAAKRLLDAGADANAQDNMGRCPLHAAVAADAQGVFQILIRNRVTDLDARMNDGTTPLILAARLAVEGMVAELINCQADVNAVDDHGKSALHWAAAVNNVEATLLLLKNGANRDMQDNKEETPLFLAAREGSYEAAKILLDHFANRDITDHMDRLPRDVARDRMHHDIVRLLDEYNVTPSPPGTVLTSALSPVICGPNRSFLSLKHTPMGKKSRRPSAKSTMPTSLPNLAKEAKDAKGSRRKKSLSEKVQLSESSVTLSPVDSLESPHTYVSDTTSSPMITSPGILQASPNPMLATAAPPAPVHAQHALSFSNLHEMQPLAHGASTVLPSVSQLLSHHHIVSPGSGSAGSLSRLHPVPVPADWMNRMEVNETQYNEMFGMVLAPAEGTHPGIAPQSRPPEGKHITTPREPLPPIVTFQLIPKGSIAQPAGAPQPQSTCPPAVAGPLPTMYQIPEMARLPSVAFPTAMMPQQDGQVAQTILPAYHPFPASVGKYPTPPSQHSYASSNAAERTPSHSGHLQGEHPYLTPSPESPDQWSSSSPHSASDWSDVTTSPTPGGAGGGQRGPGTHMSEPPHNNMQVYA
Sequence of Pro-neuregulin-1, membrane-bound isoform (Homo sapiens) (Q02297 whole entry, looked up, the tested form may be a part, canonical isoform): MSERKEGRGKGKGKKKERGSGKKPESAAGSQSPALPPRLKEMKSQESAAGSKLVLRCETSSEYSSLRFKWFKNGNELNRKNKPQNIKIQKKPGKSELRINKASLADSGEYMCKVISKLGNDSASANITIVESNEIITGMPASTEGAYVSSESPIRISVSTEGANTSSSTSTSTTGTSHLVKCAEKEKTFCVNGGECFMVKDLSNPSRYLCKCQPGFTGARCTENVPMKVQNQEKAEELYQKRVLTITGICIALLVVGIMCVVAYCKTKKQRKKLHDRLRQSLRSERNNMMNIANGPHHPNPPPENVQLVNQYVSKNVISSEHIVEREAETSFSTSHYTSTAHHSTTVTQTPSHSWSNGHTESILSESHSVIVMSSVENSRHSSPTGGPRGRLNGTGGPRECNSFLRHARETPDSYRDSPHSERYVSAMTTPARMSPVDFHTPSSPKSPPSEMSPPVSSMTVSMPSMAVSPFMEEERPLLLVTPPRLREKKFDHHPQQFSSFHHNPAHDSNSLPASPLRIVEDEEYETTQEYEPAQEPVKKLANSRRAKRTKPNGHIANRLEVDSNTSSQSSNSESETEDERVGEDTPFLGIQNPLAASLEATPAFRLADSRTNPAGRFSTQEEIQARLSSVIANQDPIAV

| Structure (SMILES) | composite z-score [1] | composite z-score [2] | composite z-score [3] | composite z-score [4] | composite z-score [5] | composite z-score [6] | composite z-score [7] | z-score [8] | composite z-score [9] | composite z-score [10] |
| --- | --- | --- | --- | --- | --- | --- | --- | --- | --- | --- |
| COC(=O)[C@@]1(Cc2ccccc2)[C@H]2c3cc(C(=O)N(C)C)n(C[C@H](O)CO)c3C[C@H]2CN1C(=O)c1ccccc1 | 0.323 and 0.439 | -0.347 and 0.188 | 0.0002 and -0.0065 | 0.122 and 0.158 | 1.15 and 1.53 | 2.1 and 2.01 | 1.47 and 1.03 | 1.92 (inactive) and 0.827 (inactive) | 0.606 and 0.955 | 0.174 and 0.192 |
| C#CCN1C(/C=C/c2ccccc2)C(=O)OC[C@H]1c1ccccc1 (stereo not given in full) | -0.256 and -0.303 | 0.184 and 0.348 | -0.0569 and -0.1 | 0.301 and 0.398 | 0.346 and -0.0877 | -0.0907 and 0.365 | 0.165 and 0.833 | -1.03 (inactive) and -0.536 (inactive) | -0.151 and 0.465 | 0.0401 and -0.276 |
| CC(CO)N1C(=O)[C@@H]2C3C(=O)OCCC=C[C@H]3OC23C=CCN(Cn2nnc4ccccc42)C(=O)[C@@H]13 (stereo not given in full) | 0.634 and 0.0762 | -1.37 and 0.709 | -0.187 and -0.0234 | 0.0583 and 0.509 | -1.7 and -0.0585 | 1.32 and 1.91 | 1.5 and 1.48 | -0.191 (inactive) and 0.519 (inactive) | -0.545 and -0.255 | -0.137 and -0.228 |
| CC(=O)OC[C@H]1O[C@H](C#CC(C)(C)C)C=C[C@@H]1OC(C)=O | -0.358 | -0.159 | -0.126 | 0.039 | 1.01 | 1.38 | 1.25 | -0.259 (inactive) | 0.454 | 0.164 |
| C=CCN(C(=O)C(c1cccs1)N(C(=O)/C=C\C(=O)O)C(C)(C)CO)c1ccc(OC)cc1 (stereo not given) | 0.865 and 0.636 | -0.709 and 0.408 | -0.204 and -0.158 | -1.37 and -0.882 | -0.907 and -1.48 | 1.46 and 1.42 | 1.36 and 0.431 | -0.447 (inactive) and 1.44 (inactive) | -0.337 and -0.451 | -0.482 and -0.0645 |
| C=CCN(C(=O)C1N(c2c(Cl)cccc2CO)C(=O)C2C(C(=O)O)C3C=CC21O3)C(C)(C)C (stereo not given) | -0.933 and 1.87 | -1.67 and -0.997 | -0.238 and -0.0459 | -0.782 and -0.419 | -0.872 and -1.15 | 0.0516 and -0.736 | 0.0868 and -0.844 | 0.756 (inactive) and -1.07 (inactive) | -0.347 and -0.422 | -1.01 and 0.51 |
| C[C@@H]1CC[C@H]2C(=O)O[C@H](CN=[N+]=[N-])CN2[C@H]1c1ccc(Br)cc1 | -0.0927 and -0.0564 | 0.622 and 0.269 | -0.158 and -0.187 | -0.12 and -0.336 | -0.321 and -0.635 | -0.198 and 0.292 | -0.238 and -0.279 | -0.492 (inactive) and -0.161 (inactive) | 0.3 and -0.405 | -0.0657 and -0.0618 |
| C=CCN(C(=O)C1N(c2c(Cl)cccc2CO)C(=O)C2C(C(=O)O)C3C=CC21O3)c1ccc(OC)cc1 (stereo not given) | 0.778 and 0.859 | -1.57 and -1.33 | -0.119 and -0.252 | -0.653 and -1.76 | -1.09 and -1.92 | -0.515 and -0.497 | 0.507 and -0.579 | 1.48 (inactive) and -1.39 (inactive) | -0.826 and -0.934 | -0.283 and -0.517 |
| CC(CO)N1C(=O)[C@@H]2C3C(=O)OCCC=C[C@H]3OC23C=CCN(Cc2ccccc2)C(=O)[C@@H]13 (stereo not given in full) | 0.144 and 0.708 | 1.03 and -0.0188 | -0.162 and -0.111 | -0.691 and 0.0659 | -1.24 and -0.565 | -0.852 and 1.22 | 1.08 and 0.738 | 0.587 (inactive) and 0.0791 (inactive) | -0.41 and -0.455 | -0.236 and -0.34 |
| CCN1C(=O)[C@H]2[C@H]3[C@H](O)[C@H](O)CC(=NNC(=O)OCc4ccc(OC)cc4)[C@H]3CC[C@H]2C1=O | 2.2 | 0.349 | -0.0775 | 0.284 | -0.0863 | -0.116 | -0.222 | -0.0988 (inactive) | 1.03 | -0.0482 |
| C=CCN(CCCCC)C(=O)C1N(CCOCCO)C(=O)C2C(C(=O)O)C3C=CC21O3 (stereo not given) | 0.555 and 0.963 | -0.771 and -0.902 | -0.191 and -0.283 | -1.87 | -0.459 and -2.05 | 0.17 and -0.496 | 0.891 and 1.05 | 0.306 (inactive) and 0.0282 (inactive) | -0.211 and -0.726 | -0.171 and -0.182 |
| CO[C@@H]1COC(=O)CC=C[C@H](C)COC(=O)[C@H](C)NC(=O)CC=C[C@H]1C | -0.563 | 1.75 | -0.203 | 0.126 | 0.269 | -0.557 | -0.139 | -0.87 (inactive) | -0.118 | 0.0505 |
| C=C[C@H](C)[C@H](O)c1ccc(O)c2ccccc12 | 0.101 and 0.398 | 0.848 and -0.282 | -0.144 and -0.0541 | -0.737 and -0.0937 | -1.43 and -0.16 | -0.532 and -0.889 | 0.316 and -0.53 | -0.891 (inactive) and -0.971 (inactive) | -1.03 and -0.735 | -0.12 and -0.0994 |
| C=CCN1C(=O)[C@]2(O[C@H](CCn3cc(CCO)nn3)[C@@H]([Si](C)(C)c3ccc(OC)cc3)[C@@H]2C)c2cc(N3C(=O)c4cccc5cccc3c45)ccc21 | -0.298 and -0.359 | 1.1 and -0.4 | -0.0069 and -0.0563 | 0.678 and 0.735 | 0.285 and 0.226 | 1.19 and 0.465 | 1.03 | -2.77 (inactive) and -2.7 (inactive) | 0.115 and -0.305 | -0.0618 and 0.157 |
| COC(=O)C1=C(C)N(Cc2ccccc2)C2=C(C(C)=O)C[C@@](O)(C(=O)OC)C(=O)N2[C@@H]1c1ccccc1 | -0.335 and -0.244 | 1.12 and -0.0954 | -0.0005 and -0.118 | 0.889 and 0.0839 | 1.43 and 1.26 | -0.119 and -0.159 | 1.05 and 0.439 | -0.486 (inactive) and -0.75 (inactive) | 0.235 and 0.385 | -0.0994 and 0.21 |
| C[C@@H]1CC[C@H]2C(=O)N3[C@@H](CC[C@@H](C)[C@@H]3c3ccc(-c4ccco4)cc3)C(=O)N2[C@H]1c1ccc(-c2ccco2)cc1 | -0.23 and 1.14 | 0.762 and 1.98 | -0.0084 and -0.0668 | 0.906 and 1.16 | 0.422 and 1.15 | 0.992 and 0.667 | 1.29 and 1.3 | -0.248 (inactive) and 0.445 (inactive) | 0.443 and 1.26 | 0.132 and 0.259 |
| CC(C)[Si]1(C(C)C)OCc2cc(C3CC3)nc(CCc3ccccc3)c21 | -0.141 and -0.208 | -0.305 and 0.114 | -0.0412 and -0.16 | -0.124 and 0.172 | 0.0069 and 0.589 | -0.352 and -0.0692 | -1.21 and -0.253 | -0.218 (inactive) and 0.53 (inactive) | 0.0391 and 0.169 | -0.0237 and -0.118 |
| C[C@@H]1CC[C@H]2C(=O)NC[C@@H](O)CN2[C@H]1c1ccc(Br)cc1 | -0.194 and -0.181 | 0.332 and 0.0997 | -0.116 and -0.134 | 0.23 and 0.0389 | -0.556 and -0.244 | 0.229 and -0.138 | 0.693 and 0.72 | 0.674 (inactive) and -0.078 (inactive) | -0.304 and 0.127 | -0.3 and -0.134 |
| Cc1ccc(S(=O)(=O)OC[C@@H]2CN3[C@@H](CC[C@@H](C)[C@@H]3c3ccc(Br)cc3)C(=O)O2)cc1 | -0.14 and -0.482 | 0.299 and 0.063 | -0.0502 and 0.0062 | 0.251 and 0.369 | 0.246 and 0.663 | 0.311 and 0.0379 | 0.168 and 1.07 | 0.472 (inactive) and -0.0959 (inactive) | 0.447 and 0.166 | 0.21 and 0.268 |
